Source: PubChem BioAssay (National Center for Advancing Translational Sciences (NCATS))
Rows were chosen to be rich in hits. Some 7.9% of all compounds tested hit in one or more screens of this group.
HCV inh: HCV inhibition. Huh7.5.1 HCVcc-Cre infection, luciferase reporter, 44 h. Potency, µM (series often up to 41.8 µM), hits mostly inhibitors. 340,000 tested, 3.4% active. AID 651820; active means well fitted inhibition curve with a large enough effect; inconclusive means small, poorly fitted or top-dose-only effect, or another doubt; inactive means no such curve, though single readings can be large or run the other way
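Whole-lifecycle infectious HCVcc-Cre system; cells 1,000/well, compound then virus (~0.5 moi) added 4 h after plating, 44 h culture. Luciferase read 15 sec following 15 min substrate incubation, room temp.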
FMDV antiviral: antivirals against foot and mouth disease virus; FMDV antiviral cell-based qHTS; Potency, µM (highest dose often 57.9 µM), usual class: inhibitors; AID 1159524; 410,000 tested, 1.2% active; calls by dose curve; tested in HEK293T cells; further: read-out not given here; nearly all actives have a fitted effect of over 45% in size
HCMV antiviral: human cytomegalovirus inhibition | 410,000 tested, 4.5% active | AID 1259415 | HFF cells, HCMV-luciferase reporter, 72 h; hits give low values | activity change, negative = inhibition, % at 57.5 µM; in the data active means activity change below about -60%; inconclusive means no clear call, values can overlap the other calls; inactive means above about -39%
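Steps: HFFs plated, 16 h 37C; compounds added; HCMV-luciferase added to MOI 1 PFU/cell; 72 h 37C; OneGlo reagent, 5 min room temperature; luminescence read, normalized to controls.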
Marburg entry inh: Marburg virus entry inhibition | Marburg virus pseudotyped entry inhibition, cell reporter | Potency, µM (series often up to 37.8 µM), most hits filed as inhibitors | 300,000 tested, 1.8% active; calls by dose curve; tested in HEK293 cells
Lassa entry inh: inhibitors of Lassa virus binding or cell entry; 300,000 tested, 1.2% active; Lassa virus pseudotype entry inhibition, cell reporter; Potency, µM (doses to about 37.9 µM), hits mostly inhibitors; calls by dose curve; tested in HEK293 cells; further: nearly all actives have a fitted effect of over 50% in size
Hits are given with their value.

`Cc1ccc(/C=C/c2onc(C)c2S(=O)(=O)N2CCC(C(=O)Nc3ccccc3C(F)(F)F)CC2)cc1` gave FMDV antiviral inactive, HCMV antiviral inactive and Lassa entry inh inactive.
For CC(=O)Nc1cccc(NC(=O)c2ccc3[nH]c(C)c(C)c3c2)c1 the results were HCV inh inactive, FMDV antiviral inactive, HCMV antiviral inactive, Marburg entry inh inactive and Lassa entry inh inconclusive.
`O=C(CCl)Nc1ccc2c(c1)OCO2` gave HCV inh inconclusive, FMDV antiviral inconclusive, HCMV antiviral -61.4, Marburg entry inh inconclusive and Lassa entry inh inconclusive.
For CCN(CC)CCNC(=O)c1cc2c(-c3ccc(Cl)cc3)nn(C)c2s1 the results were HCV inh inconclusive, FMDV antiviral inactive and HCMV antiviral inactive.
For OC(CCN1CCCCC1)(c1ccccc1)C1CC2C=CC1C2 (stereo not given) the results were Marburg entry inh 6.51µM and Lassa entry inh inconclusive.
COC(=O)c1cccc(Nc2cc(C)nc(-c3ccccc3O)n2)c1 was read as HCV inh 0.79µM, FMDV antiviral inactive, HCMV antiviral inactive, Marburg entry inh inconclusive and Lassa entry inh inactive.
Screening Cc1cccc(N2CCN(C(=O)COc3ccc4c(C)cc(=O)oc4c3C)CC2)c1C returned HCV inh 10µM, FMDV antiviral inconclusive, HCMV antiviral inactive, Marburg entry inh inconclusive and Lassa entry inh inconclusive.
CC(=O)NC(=S)Nc1sc2c(c1C#N)CCCCC2 was read as HCV inh inconclusive, FMDV antiviral inactive, HCMV antiviral inactive, Marburg entry inh inconclusive and Lassa entry inh inconclusive.
O=C(N/N=C/c1c(O)ccc2ccccc12)c1cccnc1 was read as HCV inh 5.01µM, FMDV antiviral inactive, HCMV antiviral -97.8, Marburg entry inh inconclusive and Lassa entry inh inconclusive.
`COc1cc(Cl)c(S(=O)(=O)N2CCN(c3c(C)cccc3C)CC2)cc1Cl` gave FMDV antiviral inactive, HCMV antiviral inactive, Marburg entry inh inactive and Lassa entry inh inactive.
OC1CCCCC1/C=N/n1c2c(c3c1CCCC3)CCCC2 (stereo not given) was read as Marburg entry inh inactive.
`O=C(NCc1ccc(F)cc1)c1ccc2c(O)c(S(=O)(=O)c3ccccc3)c(=O)[nH]c2c1` gave FMDV antiviral inactive, HCMV antiviral inactive and Lassa entry inh inactive.
For CCn1nc(C)c(NS(=O)(=O)c2ccc(C)cc2)c1C the results were HCV inh inconclusive, FMDV antiviral inactive, HCMV antiviral -74.5, Marburg entry inh inconclusive and Lassa entry inh inactive.
Screening CCOC(=O)c1ccc(NC(=O)Nc2c[nH]c(=O)[nH]c2=O)cc1 returned FMDV antiviral inactive, HCMV antiviral inactive and Lassa entry inh inactive.
Screening Cc1onc(C(=O)NCc2cccs2)c1[N+](=O)[O-] returned HCV inh inactive, FMDV antiviral inactive, HCMV antiviral inactive, Marburg entry inh inactive and Lassa entry inh inactive.
For Cn1c(-c2ccccc2)c(/C=N/NC(=O)c2ccc(O)cc2)c2ccccc21 the results were HCV inh 10µM, FMDV antiviral inactive and HCMV antiviral inactive.
FC(F)(F)c1ccccc1NC(=S)Nc1cccc(Cl)c1 was read as HCV inh inactive, FMDV antiviral inactive, HCMV antiviral -75.7, Marburg entry inh inactive and Lassa entry inh inactive.
`COc1ccc([C@H]2CC(=O)C=C(c3cc(Cl)ccc3C)C2)cc1` gave HCV inh inactive, FMDV antiviral inactive and HCMV antiviral inactive.
Screening CCn1c(=O)c([N+](=O)[O-])c(NCCCn2ccnc2)c2ccccc21 returned HCV inh inactive, FMDV antiviral inactive, HCMV antiviral -64.5, Marburg entry inh inactive and Lassa entry inh inactive.
`O=C(NNC(=O)c1csc(-c2cccs2)n1)c1ccc(Cl)cc1` gave FMDV antiviral inactive and HCMV antiviral -103.2.
Screening CN(C)CCNC(=O)C(=O)NCC(c1cccnc1)N1CCN(c2ccccc2)CC1 (stereo not given) returned FMDV antiviral inactive, HCMV antiviral inactive and Lassa entry inh inactive.
Screening COc1ccccc1N1CCN(/N=C/c2ccc([N+](=O)[O-])cc2)CC1 returned HCV inh 11.2µM, FMDV antiviral inactive and HCMV antiviral inactive.
`CCC(C)NC(=O)CCC(=O)OC1O[C@H]2OC3(C)CC[C@H]4[C@H](C)CCC(C1C)C24OO3` (stereo not given in full) gave HCV inh inconclusive, FMDV antiviral inactive and HCMV antiviral -75.5.
For Cn1nccc1C(=O)N/N=C/c1c(O)ccc2ccccc12 the results were HCV inh 0.891µM, FMDV antiviral inactive and HCMV antiviral -98.8.
CCCCN(C)CCNC(=O)c1cc(-c2ccc(Cl)s2)nc2ccccc12 was read as FMDV antiviral inactive, HCMV antiviral -101.0, Marburg entry inh inactive and Lassa entry inh inconclusive.
Cc1ccc(S(=O)(=O)Nc2cc3c(cc2C)n(C)c(=O)c(=O)n3C)c(C)c1 was read as FMDV antiviral inactive, HCMV antiviral inconclusive and Lassa entry inh inactive.
For CC(C)c1onc(C(=O)NCc2cccs2)c1[N+](=O)[O-] the results were HCV inh inactive, FMDV antiviral inactive and HCMV antiviral -68.0.
OC(CCN1CCCCC1)(c1ccccc1)C1CCCCC1 (stereo not given) was read as FMDV antiviral inactive, HCMV antiviral inactive and Marburg entry inh 5.01µM.
For COc1ccc(C(CCNCc2ccc(OC(C)C)cc2)c2ccccc2OC)cc1 (stereo not given) the results were HCV inh inconclusive, FMDV antiviral inconclusive and HCMV antiviral -70.
For CCC(C)C(NC(=O)CCCNC(=O)CCC(=O)OC1O[C@H]2OC3(C)CC[C@H]4[C@H](C)CCC(C1C)C24OO3)C(=O)O (stereo not given in full) the results were HCMV antiviral inactive.
For Cc1ccc([N+](=O)[O-])cc1S(=O)(=O)NCC1COc2ccccc2O1 (stereo not given) the results were HCV inh inconclusive, FMDV antiviral inactive and HCMV antiviral -68.
CC1CCN(S(=O)(=O)c2ccc3c(c2)N(CC(=O)N2CCN(c4ccc(Cl)cc4)CC2)C(=O)CO3)CC1 was read as FMDV antiviral inactive, HCMV antiviral inactive, Marburg entry inh inactive and Lassa entry inh inactive.
CCOC(=O)c1ccc(Nc2cc(C)nc(-c3ccccc3)n2)cc1 was read as HCV inh inconclusive, FMDV antiviral inactive and HCMV antiviral -76.
`COC(=O)[C@@H]1[C@@H](c2ccccc2)[C@H]2C(=O)c3c(OC)cc(OC)cc3O[C@@]12c1ccc(OC)cc1` gave Marburg entry inh inactive.
`CCCCCCCc1cc2ccccc2c2c(C(C)=O)c(-c3ccccc3)c(C(=O)OC)n12` gave Marburg entry inh inactive and Lassa entry inh inconclusive.
